The values that follow come from PubChem BioAssay (NCI).

Test systems include SR leukemia; RPMI-8226 leukemia; OVCAR-8 ovarian; OVCAR-5 ovarian; OVCAR-4 ovarian; SK-OV-3 ovarian; IGROV1 ovarian; OVCAR-3 ovarian; HS 578T breast; NCI/ADR-RES ovarian; T-47D breast; BT-549 breast; MDA-MB-435 melanoma; SW-620 colon; MCF7 breast; HCT-116 colon; HCC-2998 colon; KM12 colon.
Holding throughout (experiment): NCI-60 one-dose screen, 48 h (100 = growth as untreated, 0 = no growth, -100 = all killed)
What all share (settings): 10 µM

The structures appear in SMILES notation. This is part of a sample that, as a whole, favours compounds with a hit. Of some 83,000 tested, about 20% had one in any assay.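 Negative percent growth values reflect cell death: -40 means 40% of the cells present at the start died, and -100 means all died.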 Values without a mark were called inactive. The source made the active and inactive calls. How the source made its calls: active means growth percent below 10; inactive means the rest.

For `NC(=O)C12C(=O)NC(=O)C1(C(=O)O)C21CCCC1` (centres undefined), the growth was 106% in the experiment with SR leukemia; 94.6% in the experiment with RPMI-8226 leukemia; 104% with OVCAR-8 ovarian; 110% with OVCAR-5 ovarian; 104% in the experiment with OVCAR-4 ovarian; 116% in the experiment on SK-OV-3 ovarian. Moreover, the growth in the experiment on IGROV1 ovarian is 106%; in the experiment with OVCAR-3 ovarian, 116%; in the experiment on HS 578T breast it was 107%; in the experiment on NCI/ADR-RES ovarian it was 114%; with T-47D breast, 114%; in the experiment with BT-549 breast, 104%. The growth with MDA-MB-435 melanoma was 100%; in the experiment with SW-620 colon it was 104%; with MCF7 breast it was 96.3%; in the experiment with HCT-116 colon, 101%; in the experiment on HCC-2998 colon it was 114%; with KM12 colon, 113%.

For the compound `N#Cc1ccc(-n2cnc(NC(=O)[C@H]3CCN(C#N)C3)c2)cc1`, the growth was 6.48% (active) in the experiment with SR leukemia; 16.2% in the experiment with RPMI-8226 leukemia; 15.5% in the experiment on OVCAR-8 ovarian; 23.8% with OVCAR-5 ovarian; 28.9% in the experiment with OVCAR-4 ovarian; 62.5% with SK-OV-3 ovarian. Also, the growth was 20.8% in the experiment with IGROV1 ovarian; 11.4% in the experiment on OVCAR-3 ovarian; 19.2% in the experiment with HS 578T breast; 36.6% in the experiment with NCI/ADR-RES ovarian; -9.28% (active) in the experiment on T-47D breast; 18.5% in the experiment on BT-549 breast. For the same compound, the growth was 16.2% with MDA-MB-435 melanoma; 16.6% in the experiment with SW-620 colon; 4.82% (active) in the experiment with MCF7 breast; 5.34% (active) in the experiment on HCT-116 colon; 38.5% in the experiment with HCC-2998 colon; 8.31% (active) in the experiment on KM12 colon.

Turning to `N=C(N)c1ccc(-c2ccc(-c3cccs3)s2)nc1`, the growth is -9.12% (active) in the experiment with SR leukemia; -24.2% (active) with RPMI-8226 leukemia; 55.7% in the experiment with OVCAR-8 ovarian; 62.5% in the experiment with OVCAR-5 ovarian; 34.7% in the experiment on OVCAR-4 ovarian; 63.4% in the experiment with SK-OV-3 ovarian. Besides, the growth is 70.4% with IGROV1 ovarian; 38.6% in the experiment with OVCAR-3 ovarian; 80.1% in the experiment on HS 578T breast; 84.8% in the experiment with NCI/ADR-RES ovarian; 43% with T-47D breast; 91% with BT-549 breast. Also, the growth is 44.5% in the experiment with MDA-MB-435 melanoma; 22.4% with SW-620 colon; 17.8% in the experiment with MCF7 breast; 18.5% in the experiment with HCT-116 colon; -52.7% (active) in the experiment on HCC-2998 colon.

As to `N#Cc1ncc(-c2cc(F)ccc2F)c(NC2CCCCCC2)n1`, the growth in the experiment on SR leukemia is 81.6%; with RPMI-8226 leukemia, 57.8%; with OVCAR-8 ovarian, 88.4%; in the experiment with OVCAR-5 ovarian, 98.9%; in the experiment on OVCAR-4 ovarian, 80.3%; with SK-OV-3 ovarian it was 91.6%. The growth in the experiment with IGROV1 ovarian is 86%; with OVCAR-3 ovarian, 103%; with HS 578T breast it was 58.2%; in the experiment on NCI/ADR-RES ovarian, 91.2%; in the experiment with T-47D breast, 69.5%; in the experiment with BT-549 breast it was 76.2%. Moreover, the growth in the experiment with MDA-MB-435 melanoma is 93.6%; in the experiment with SW-620 colon, 96.1%; in the experiment with MCF7 breast, 82.3%; in the experiment on HCT-116 colon, 85.6%; in the experiment with HCC-2998 colon, 82.3%; with KM12 colon, 36.4%.

Regarding `COc1cc(Cl)cc(-c2nn(-c3cccc(NC(=O)Nc4cccc(C(F)(F)F)c4)c3)cc2-c2ccncc2)c1`, the growth in the experiment on SR leukemia was -13.5% (active); in the experiment with RPMI-8226 leukemia, -14.2% (active); in the experiment on OVCAR-8 ovarian, -12.3% (active); with OVCAR-5 ovarian, 34.1%; in the experiment on OVCAR-4 ovarian, 3.28% (active); in the experiment with SK-OV-3 ovarian it was 14.2%. The growth in the experiment with IGROV1 ovarian is 28.8%; with OVCAR-3 ovarian, -0.412% (active); in the experiment with HS 578T breast, 23.1%; with NCI/ADR-RES ovarian, 3.58% (active); in the experiment with T-47D breast it was -0.45% (active); in the experiment on BT-549 breast, 12.9%. The growth was -20.9% (active) in the experiment with MDA-MB-435 melanoma; 11.2% with SW-620 colon; 0.3% (active) in the experiment with MCF7 breast; 5.07% (active) in the experiment on HCT-116 colon; 19% with HCC-2998 colon; 9.81% (active) in the experiment with KM12 colon.

For the compound `COc1ccc(C(C)=O)cc1N1C(=O)C2C(C1=O)C1(c3ccccc3)C(=O)C2(c2ccccc2)C(c2ccc(C)cc2)=C1c1ccc(C)cc1` (centres undefined), the growth in the experiment on SR leukemia was 8.77% (active); in the experiment with RPMI-8226 leukemia, 17.2%; in the experiment on OVCAR-8 ovarian, 14.5%; in the experiment with OVCAR-5 ovarian it was 55.7%; in the experiment on OVCAR-4 ovarian it was 26.2%; with SK-OV-3 ovarian, 32.2%. The growth is 9.07% (active) in the experiment on IGROV1 ovarian; 21.4% in the experiment on OVCAR-3 ovarian; 80.7% in the experiment on HS 578T breast; 12.7% with NCI/ADR-RES ovarian; 32.3% in the experiment on T-47D breast; 38.4% with BT-549 breast. In addition, the growth was 35.6% in the experiment with MDA-MB-435 melanoma; 27.1% in the experiment on SW-620 colon; 15.6% in the experiment with MCF7 breast; 24.3% in the experiment on HCT-116 colon; 46.6% in the experiment with HCC-2998 colon.

For the compound `CCCn1c(=O)c2c(nc(-c3cccc(OCCCCl)c3)n2C)n(CCC)c1=O`, the growth with SR leukemia was 59.6%; with RPMI-8226 leukemia, 83.9%; in the experiment with OVCAR-8 ovarian, 33.9%; in the experiment on OVCAR-5 ovarian, 73.1%; with OVCAR-4 ovarian, 0.205% (active); with SK-OV-3 ovarian it was 7.41% (active). For the same compound, the growth was 30.2% in the experiment on IGROV1 ovarian; 21.7% with OVCAR-3 ovarian; 31.4% in the experiment on HS 578T breast; 35.9% in the experiment with NCI/ADR-RES ovarian; 15.8% in the experiment on T-47D breast; 67.9% in the experiment with BT-549 breast. Also, the growth in the experiment on MDA-MB-435 melanoma is 82.5%; in the experiment with SW-620 colon it was 76.6%; in the experiment on MCF7 breast, 84.6%; with HCT-116 colon it was 36.4%; with HCC-2998 colon it was 69.7%; in the experiment on KM12 colon it was 76.2%.

With `C#Cc1ccc(-n2c(/C=C/c3cc(OC)c(OC)c(OC)c3)nc3ncccc3c2=O)cc1`, the growth in the experiment with SR leukemia is 11.2%; in the experiment on RPMI-8226 leukemia, 40.9%; in the experiment with OVCAR-8 ovarian it was 75.1%; in the experiment on OVCAR-5 ovarian, 120%; in the experiment on OVCAR-4 ovarian it was 63.4%; with SK-OV-3 ovarian, 65.9%. For the same compound, the growth in the experiment with IGROV1 ovarian was 56.3%; with OVCAR-3 ovarian, 4.62% (active); with HS 578T breast, 75.4%; in the experiment on NCI/ADR-RES ovarian it was 54.6%; in the experiment on T-47D breast it was 58.9%; with BT-549 breast it was 59.7%. The growth in the experiment with MDA-MB-435 melanoma is -9.47% (active); in the experiment with SW-620 colon it was 49.1%; in the experiment with MCF7 breast it was 25%; in the experiment with HCT-116 colon, 54.2%; with HCC-2998 colon, 91%.

For `COc1ccccc1Cn1cc2c(c1-c1ccccc1)CCc1cnoc1-2`, the growth with SR leukemia is 26.3%; in the experiment on RPMI-8226 leukemia, 38.8%; in the experiment on OVCAR-8 ovarian, 56%; in the experiment with OVCAR-5 ovarian it was 77.2%; in the experiment on OVCAR-4 ovarian, 61.4%; with SK-OV-3 ovarian, 19.1%. Besides, the growth in the experiment with IGROV1 ovarian is 44.8%; in the experiment on OVCAR-3 ovarian it was 6.99% (active); in the experiment on HS 578T breast it was 9.97% (active); in the experiment with NCI/ADR-RES ovarian, 21.3%; in the experiment with T-47D breast, 29.4%; in the experiment on BT-549 breast, 46.9%. In addition, the growth with MDA-MB-435 melanoma is -21.3% (active); in the experiment on SW-620 colon, 16.8%; with MCF7 breast, 19.3%; in the experiment on HCT-116 colon it was 20.9%; in the experiment with HCC-2998 colon, 81%; in the experiment with KM12 colon, 29.5%.
